# Screening data (PubChem BioAssay)
# An excerpt weighted towards active compounds, which were near 4.2% of everything screened.
# hgDAF-12 ag = agonists of H. glycines DAF-12 nuclear receptor | 370,000 tested, 1.8% active | activation, % at 6.8 µM | HEK293 GAL4-hgDAF12 UAS-luciferase reporter, agonist luminescence; normalized to butyrate control;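 active means activation above a cutoff set at the mean of all screened compounds plus 3 SD, cut at about 10% in these data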;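 further: 0% = DMSO wells and 100% = sodium butyrate wells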
# ssDAF-12 act = activators of S. stercoralis DAF-12 nuclear receptor; HEK293 ssDAF-12/GRIP1 lit1-tk-luc reporter, luminescence; % of 3 µM dafachronic acid response; activation, % at 6.8 µM; 370,000 tested, 1% active;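 active means activation above the mean over all tested compounds plus 3 SD, cut at about 0.9% in these data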;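 further: 0% = DMSO-only wells and 100% = 3 µM delta7-dafachronic acid wells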
# Wnt act = activates Wnt/beta-catenin signaling in a reporter cell assay; activator, plate reader; activation, % at 9.35 µM; 300,000 tested, 1.2% active; in the data active means activation above about 30%, passing the limit was not always enough;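 further: 0% = neutral control wells and 100% = positive control wells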
# DAX1 StAR inh = DAX1 (NR0B1) inhibition, primary screen | HEK293T StAR-luciferase reporter, SF-1/DAX-1 repression relief | inhibition, % at 6.8 µM | 370,000 tested, 1.1% active | AID 652010;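 active means inhibition above the mean over all tested compounds plus 3 SD, cut at about 3.6% in these data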;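 further: 0% = DAX-1 cells with DMSO and 100% = cells lacking DAX-1 with DMSO; higher inhibition means more luminescence from relief of DAX-1 repression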
# esBAF inh = inhibitors of esBAF chromatin remodeling in mouse ES cells; reporter increase, % at 12.5 µM; 350,000 tested, 2% active; Bmi1-luciferase knock-in reporter, 24 h; 100% = twice the neutral-well signal; in the data active means activation above about 40%;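 further: 0% = median of the plate's neutral control wells and 100% = double that signal; a rise in the Bmi1 reporter signal indicates esBAF inhibition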
# hcDAF12 agonist = activators of H. contortus DAF-12 nuclear receptor | HEK293 hcDAF-12 lit1-tk-luc reporter, luminescence; 0% DMSO, 100% Δ7-dafachronic acid | activation, % at 6.8 µM | 370,000 tested, 1.4% active;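 active means activation above the mean of all tested compounds plus 3 SD, cut at about 5.5% in these data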;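 further: 100% = response to 3 µM Δ7-dafachronic acid high control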
# The depositor's hits bear a star; ? = inconclusive; / = not tested or not shown.
SMILES,hgDAF-12 ag,ssDAF-12 act,Wnt act,DAX1 StAR inh,esBAF inh,hcDAF12 agonist
CC(C)NC(=O)N(C)C[C@H]1Oc2c(NC(=O)C3CC3)cccc2C(=O)N([C@H](C)CO)C[C@H]1C,/,/,/,/,0.1,/
Cc1cccc(N2CCN(C(=O)CNC(=O)c3ccccc3)CC2)c1C,-0.2,-1.5,7.6,-1.3,50.0*,-2.1
Cc1ccc(S(=O)(=O)N(C)C[C@H]2Oc3c(NC(=O)c4nc5ccccc5s4)cccc3C(=O)N([C@@H](C)CO)C[C@@H]2C)cc1,/,/,/,/,2.7,/
O=C(CSc1ccc(-c2cccs2)nn1)NCCc1ccccc1,0.2,-1.7,-2.6,-0.5,4.4,-0.8
CCC(=O)N(C)C[C@H]1Oc2cc(-c3ccncc3)ccc2S(=O)(=O)N([C@H](C)CO)C[C@@H]1C,/,/,/,/,2.6,/
C[C@@H]1CN([C@@H](C)CO)C(=O)c2cc(NC(=O)CCC(F)(F)F)ccc2O[C@@H](C)CCCCO[C@@H]1CN(C)C(=O)Nc1ccc2c(c1)OCO2,/,/,/,/,-0.1,/
O=C(Nc1cccc2ccccc12)c1ccccc1,10.4,-0.3,17.1,2.5,51.4*,5.6*
CN=c1scc(-c2ccco2)n1/N=C/c1ccc(O)c(O)c1,16.7*,0.1,-5.9,2.2,/,8.4*
CC(C)C[C@@H](CSc1ccccc1)N1CCN(CC(C)C)CCC1=O,5.6,-0.9,43.2*,-0.3,49.5*,1.8
CS(=O)(=O)n1c2ccccc2c(=O)n1-c1ccccc1CCl,3.5,0.6,4.9,1.9,55.5*,2.4
COc1ccc(/C=N/N(C(C)=O)c2nc(-c3ccc(C)cc3)cs2)cc1,0.4,-1.3,/,-0.3,5.4,-1.1
CC1CCCCC1NC(=O)c1ccc2c(c1)OCCO2 (stereo not given),5.6,-1.1,29.2,2.7,33.0,1.3
NC(=O)C(=O)N/N=C1\CCc2ccccc21,3.6,0.0,33.1*,0.8,48.4*,6.0*
Cc1ccc(C(=O)Nc2ccc(C(F)(F)F)n(C)c2=O)cc1,9.9,0.2,53.7*,2.5,/,4.0
CCC(=O)n1nc(-c2ccc(OC)cc2)nc1SC,6.0,-0.9,/,0.9,43.4*,1.0
C(=NN1CCCCCC1)c1ccccc1,2.6,-1.0,8.5,1.6,/,1.1
Clc1ccc(CONc2ncnc3nonc23)c(Cl)c1,11.2*,-0.8,10.5,1.7,53.3*,1.1
Cn1cnc2c1c(=O)n(Cc1ccccc1)c(=O)n2C,0.5,-1.2,32.0*,0.3,0.7,-0.8
Cc1ccc(CCNC(=O)c2sc3nc4n(c(=O)c3c2C)CCC4)cc1,0.6,-1.1,1.5,0.6,10.0,0.2
C[C@H]1CN([C@@H](C)CO)C(=O)c2cc(NC(=O)Nc3ccc(C(F)(F)F)cc3)ccc2O[C@@H]1CN(C)S(=O)(=O)c1cn(C)cn1,/,/,/,/,4.6,/
COc1ccc(NC(=O)N[C@H]2CC[C@@H](CCn3cc(-c4ccccc4)nn3)O[C@H]2CO)cc1,/,/,/,/,13.2,/
Cc1ccc(/C=N/NC(=O)c2cccs2)s1,9.3,-0.7,/,3.4,50.2*,1.9
CC(=O)Nc1nnc(-c2ccco2)o1,0.4,-1.7,0.6,1.4,/,-2.3
COc1cc(SC)ccc1C(=O)Nc1ccccc1C#N,4.8,0.1,3.2,0.1,43.1*,0.0
Cn1cnc2cc(NCc3ccc(Cl)cc3)ccc21,8.5,-0.6,-0.1,0.6,?,2.1
SMILES,hgDAF-12 ag,ssDAF-12 act,Wnt act,DAX1 StAR inh,esBAF inh,hcDAF12 agonist
O=C(COc1ccc(Br)cc1Cl)NC1CCCCC1,9.0,-1.2,23.3,1.1,/,-0.7
CCC1CCc2c(sc(NC(=O)c3ccco3)c2C(N)=O)C1 (stereo not given),9.9,-0.3,37.1*,0.3,59.5*,2.7
CO[C@H](CN(C)S(=O)(=O)c1ccc(Cl)cc1)[C@@H](C)CN([C@@H](C)CO)S(=O)(=O)c1cccc(Cl)c1,/,/,/,/,-1.4,/
C[C@@H]1CN([C@H](C)CO)C(=O)c2cccc(NC(=O)Nc3ccc(F)cc3)c2O[C@@H]1CN(C)S(=O)(=O)c1cn(C)cn1,/,/,/,/,7.6,/
CN(C)C(=O)C[C@H]1CC[C@@H](NC(=O)NC2CCCC2)[C@@H](CO)O1,/,/,/,/,-2.9,/
Cc1ccc(C(=O)N[C@H](C(=O)OCC(=O)NC2CCS(=O)(=O)C2)C(C)C)cc1 (stereo not given in full),6.2,1.5*,/,-0.4,-8.3,1.1
COC(=O)c1c(NC(=O)c2ccccc2)sc(C(N)=O)c1C,-3.6,1.0*,-1.4,1.8,/,3.5
O=C(O)c1cccc(COc2ccccc2Cl)c1,6.8,0.0,-12.8,4.5*,-78.8,3.6
